# Test results: PubChem BioAssay (NCATS)
# Values without a mark were called inactive. Results filed as inconclusive are left out. Entries that show only a call come without a potency. The source made the active and inactive calls. The call rests on the fitted dose curve; in most records, active means well fitted curve in the direction sought with a large enough effect; inconclusive means small, poorly fitted or top-dose-only effect, or another doubt; inactive means no such curve, though single readings can be large; an effect the other way counts as inactive or inconclusive.
# Columns and labels:
# [1] = biological target: Glutathione peroxidase 1 (Homo sapiens) (UniProt P07203); assay: Primary qHTS Assay for Inhibitors of Recombinant Selenoprotein Glutathione Peroxidase 1 (GPX1) (AID 1845191); further: nearly all actives have a fitted effect of over 65% in size
# Chain of Glutathione peroxidase 1 (Homo sapiens) (P07203 whole entry, looked up): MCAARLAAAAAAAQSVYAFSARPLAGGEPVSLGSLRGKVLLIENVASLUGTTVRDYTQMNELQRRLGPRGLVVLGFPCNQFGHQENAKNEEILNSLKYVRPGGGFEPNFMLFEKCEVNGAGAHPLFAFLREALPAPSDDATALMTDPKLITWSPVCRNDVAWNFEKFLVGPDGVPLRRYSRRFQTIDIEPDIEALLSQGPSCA
# Summary of the method: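 10 nM GPX1 + cpd, 30 min RT; start w/ 1 mM GSH, 0.5 mM cumene hydroperoxide, 0.5 mM NADPH, 100 nM GR, 0.01% BSA; buffer 50 mM Tris-HCl pH 7.5, 2 mM EDTA, 150 mM NaCl; Fl 340/450, 0 & 15 min.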
# [2] = biological target: Phospholipid hydroperoxide glutathione peroxidase GPX4 (Homo sapiens) (UniProt P36969); assay: Primary qHTS Assay for Inhibitors of Recombinant Selenoprotein Glutathione Peroxidase 4 (GPX4) (AID 1845192); further: nearly all actives have a fitted effect of over 65% in size; on activity change, negative = inhibition: series mostly up to about 50 µM
# Chain of Phospholipid hydroperoxide glutathione peroxidase GPX4 (Homo sapiens) (P36969 whole entry, looked up): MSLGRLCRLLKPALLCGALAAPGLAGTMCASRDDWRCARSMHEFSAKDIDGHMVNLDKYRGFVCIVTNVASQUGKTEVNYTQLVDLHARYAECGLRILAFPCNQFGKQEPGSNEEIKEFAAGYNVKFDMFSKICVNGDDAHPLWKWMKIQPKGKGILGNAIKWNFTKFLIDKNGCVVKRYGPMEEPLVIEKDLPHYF
# Summary of the method: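 NADPH consumption, followed by fluorescence at 340/450 nm between 0 and 15 min, reports GPX4 activity via coupled glutathione reductase (100 nM). Enzyme 200 nM was pre-exposed to compound 30 min; 0.5 mM cumene hydroperoxide and 1 mM GSH served as substrates.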
# [3] = biological target: Luciferin 4-monooxygenase (Photinus pyralis) (UniProt P08659); assay: Primary firefly luciferase (FLuc) qHTS assay for identification of artifact compounds. (AID 1845220); further: nearly all actives have a fitted effect of over 60% in size; on activity change, negative = inhibition: series mostly up to about 54 µM
# Summary of the method: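 Compounds sat 15 min at room temperature with 10 uM luciferin and 10 uM ATP (pH 7.6 Tris acetate). Firefly luciferase (10 nM final) was then added, and luminescence was read 5 min later. Data normalized to no-enzyme and DMSO controls were Hill-fitted.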
# [4] = Primary fluorescence-based thiol-reactive (MSTI) qHTS assay for identification of artifact compounds. (AID 1845221); further: nearly all actives have a fitted effect of over 65% in size; further: potency means the concentration at half of the fitted maximal effect;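 on activity change, negative = thiol reactive: series mostly up to about 54 µM; thiol-reactive compounds lower the probe fluorescence signal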
# Summary of the method: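 Probe: MSTI 4 uM, PBS pH 7.4, 2% DMSO. Incubation 1 h, RT, light-protected. Readout fluorescence 525/598 nm.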
# [5] = test system: Nanoluciferase (engineered Oplophorus gracilirostris luciferase); assay: Primary Nanoluciferase (NLuc) qHTS assay for identification of artifact compounds. (AID 1845222); further: series mostly up to about 54 µM
# Summary of the method: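 Luminescence from secreted NLuc (filtered, 1:55-diluted S16 cell medium) read 5 min after Nano-Glo substrate; compounds preincubated 15 min, RT. Hill fits of inhibition normalized to DMSO and no-enzyme.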
# [6] = Primary redox qHTS assay for identification of artifact compounds. (AID 1845223)
# Summary of the method: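 Amplex Red (25 uM) and HRP (250 mU/mL) in HBSS, with compounds for 15 min, then 250 uM DTT for 30 min, room temperature, dark. Fluorescence 525/598 nm read; normalized to DMSO and 10 uM DA3003; Hill fit.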
Structure (SMILES),Potency [1],Potency [2],Potency [3],Potency [4],Potency [5],Potency [6],"activity change, negative = inhibition [3]","activity change, negative = thiol reactive [4]","activity, negative = inhibition [5]",redox activity (% of DA3003) [6]
CO[C@@H]1[C@H](O)CCC2(CO2)[C@H]1[C@@]1(C)O[C@@H]1CC=C(C)C (stereo partly drawn),inactive,inactive,inactive,inactive,inactive,inactive,–,–,–,–
C[C@@H](NC(=O)c1ccc(C#Cc2cccc(F)c2)cn1)C(C)(C)O,inactive,inactive,inactive,inactive,inactive,inactive,–,–,–,–
O=C(NCCN1CCN(c2cccc3c2OCCO3)CC1)c1ccc(F)cc1,inactive,inactive,inactive,inactive,inactive,inactive,–,–,–,–
CS(=O)(=O)Nc1ccc2oc3c(OC(F)F)ccc(C(=O)Nc4c(Cl)cncc4Cl)c3c2c1,inactive,inactive,inactive,inactive,inactive,inactive,–,–,–,–
C[C@@]12C(=O)N(c3ccc(C(=O)Nc4cccc5cccnc45)cc3)C(=O)[C@@H]1[C@@H]1C=C[C@H]2C1,inactive,inactive,inactive,inactive,inactive,inactive,–,–,–,–
COc1ccc(CN2CCN(CCCSc3cc(C(C)(C)C)c(O)c(C(C)(C)C)c3)CC2)c(OC)c1OC,inactive,inactive,–,–,–,–,3.48% [at 11.6 µM],2.62% [at 11.5 µM],3.22% [at 11.6 µM],6.4% [at 11.5 µM]
CC(C)CCNC(=O)c1ccc2c(c1)nc(Nc1n[nH]c3ccc(-c4ccccc4OC(F)(F)F)cc13)n2C1CCC(O)CC1 (stereo not drawn),inactive,inactive,inactive,5.32 µM (active),inactive,inactive,–,–,–,–
O=C(Cc1c(F)cccc1F)Nc1cc(OCc2ccc(Cl)cc2)ccn1,inactive,inactive,inactive,inactive,inactive,inactive,–,–,–,–
COc1cc2ncnc(Oc3ccc(CC(=O)Nc4cnn(C(C)C)c4)cc3)c2cc1OC,inactive,inactive,inactive,inactive,inactive,inactive,–,–,–,–
C=C[C@@]12COC(=O)C(=C)[C@@H]1[C@@H](O)[C@H](C(=C)C(=O)OC)[C@@H](O)C2,inactive,inactive,inactive,inactive,inactive,inactive,–,–,–,–
COc1cccc(OCCCN)c1-c1cc(Nc2cnc(C#N)cn2)n[nH]1,inactive,inactive,inactive,inactive,inactive,inactive,–,–,–,–
CC(=O)OC(C)(C)/C=C/C(=O)C(C)(O)C1C(O)CC2(C)C3CC=C(C(C)(C)C(=O)O)C(CC(=O)O)C3(C)C(=O)CC12C (stereo not drawn),inactive,inactive,inactive,inactive,inactive,inactive,–,–,–,–
CC(=O)OC(C)(C)/C=C/C(=O)[C@](C)(O)[C@H]1C(O)C[C@@]2(C)[C@@H]3CC=C4[C@@H](C=C(O[C@@H]5O[C@H](CO)[C@@H](O)[C@H](O)[C@H]5O)C(=O)C4(C)C)[C@]3(C)C(=O)C[C@]12C (stereo partly drawn),inactive,inactive,inactive,inactive,inactive,inactive,–,–,–,–
Cc1cccc(N2CCN(C(=O)c3cc(S(=O)(=O)N(C)C)ccc3N3CCCC3)CC2)c1C,inactive,inactive,inactive,inactive,inactive,inactive,–,–,–,–
CC1(C)OC[C@H](NC(=O)Nc2ccc(Br)cc2Br)[C@H](c2ccccc2)O1,inactive,inactive,inactive,inactive,inactive,inactive,–,–,–,–
CC(=O)OC1CC(C)(C(=O)O)CC2C3=CC(=O)C4C5(C)CCC(OC6OC(C(=O)O)C(O)C(O)C6OC6OC(C(=O)O)C(O)C(O)C6O)C(C)(C)C5CCC4(C)C3(C)CCC12C (stereo not drawn),inactive,inactive,–,–,–,–,-10.2% [at 11.6 µM],9.23% [at 11.5 µM],-14.5% [at 11.6 µM],5.43% [at 11.5 µM]
CCN(CCNC(=O)Nc1ccccc1Br)c1cccc(C)c1,inactive,inactive,inactive,2.67 µM (active),inactive,inactive,–,–,–,–
Fc1ccc2c(CCNCc3cccc(OCC(F)(F)C(F)F)c3)c[nH]c2c1,inactive,inactive,inactive,inactive,inactive,inactive,–,–,–,–
COc1ccc(C2=NC(c3ccc(Cl)cc3)C(c3ccc(Cl)cc3)N2C(=O)N2CCNC(=O)C2)c(OC(C)C)c1 (stereo not drawn),inactive,inactive,inactive,inactive,inactive,inactive,–,–,–,–
CC(C)c1ccc(NC(=O)Cn2cnc3c2c(=O)n(C)c(=O)n3C)cc1,inactive,inactive,inactive,inactive,inactive,inactive,–,–,–,–
C[C@H]1CC[C@@]2(OC1)O[C@H]1CC3[C@@H]4CC[C@@H]5C[C@@H](O[C@@H]6O[C@H](CO)[C@@H](O[C@@H]7O[C@@H](C)[C@H](O)[C@@H](O)[C@H]7O)[C@H](O)[C@H]6O[C@@H]6O[C@H](CO)[C@@H](O)[C@H](O)[C@H]6O)CC[C@]5(C)C4CC[C@]3(C)[C@H]1[C@@H]2C (stereo partly drawn),inactive,inactive,–,–,–,–,0.648% [at 11.6 µM],131% [at 11.5 µM],2.19% [at 11.6 µM],-5.48% [at 11.5 µM]
FC(F)(F)c1ccc(/C=C/c2nc(COc3ccc(CCCCn4ccnn4)cc3)co2)cc1,inactive,inactive,inactive,inactive,inactive,inactive,–,–,–,–
C/C=C/CCC1Cc2cc(O)c(CCCC)c(O)c2C(=O)O1 (stereo not drawn),inactive,inactive,inactive,inactive,inactive,inactive,–,–,–,–
